This is a sample that favours compounds with a hit; in the whole collection about 3.4% have one here.
MITF inh = MITF inhibitors, primary screen, biochemical, AlphaScreen, human | AlphaScreen MITF homodimerization, bead proximity signal | inhibition, % at 2.6 µM | 650,000 compounds, 0.91% hits; in the data active means inhibition above about 50%
Target sequence (O75030 whole entry, looked up): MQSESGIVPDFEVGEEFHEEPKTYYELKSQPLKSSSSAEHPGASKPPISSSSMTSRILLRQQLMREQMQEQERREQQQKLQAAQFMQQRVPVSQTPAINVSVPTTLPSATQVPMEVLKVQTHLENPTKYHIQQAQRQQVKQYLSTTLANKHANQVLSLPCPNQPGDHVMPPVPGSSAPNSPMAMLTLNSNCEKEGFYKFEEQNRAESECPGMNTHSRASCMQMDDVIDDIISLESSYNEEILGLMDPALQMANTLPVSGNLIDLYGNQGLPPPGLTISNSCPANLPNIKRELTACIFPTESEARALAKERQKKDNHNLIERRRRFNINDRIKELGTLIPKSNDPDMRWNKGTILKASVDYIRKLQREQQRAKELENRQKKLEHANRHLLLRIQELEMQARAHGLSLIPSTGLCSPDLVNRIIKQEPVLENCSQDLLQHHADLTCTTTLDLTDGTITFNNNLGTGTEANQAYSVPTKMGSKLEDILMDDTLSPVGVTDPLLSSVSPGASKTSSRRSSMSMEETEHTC
GPR151 ag = activators of human GPR151, primary screen, cell-based, PathHunter beta-arrestin, luminescence; PathHunter beta-arrestin GPR151 cells; activation, % at 11.2 µM; 650,000 compounds, 1% hits; G-protein coupled receptor 151 (Homo sapiens), Q8TDV0; AID 1508602, 2020; in the data active means activation above about 4.9%
TEAD-YAP inh = TEAD-YAP interaction inhibition, primary screen, TEAD-YAP interaction inhibitor project, luminescence, HEK-TIYL cells. TEAD-Gal4/YAP UAS-luciferase luminescence. inhibition, % at 9.12 µM. 640,000 compounds, 1.4% hits; in the data active means inhibition above about 32%
FBW7 activator = FBW7 E3 ligase activators, primary screen, biochemical, AlphaScreen, human; AlphaScreen FBW7–phospho-cyclin E peptide binding, activator screen; 650,000 compounds, 0.13% hits; normalized activity (activation), % at 26.1 µM; F-box/WD repeat-containing protein 7 (Homo sapiens), Q969H0; AID 1259310, 2017; in the data active means normalized activity above about 1.9%;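 further: purified mutant Fbw7 with reduced substrate affinity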
MITF inh conf = MITF inhibitors, retest of hits, confirmation, biochemical, AlphaScreen, triplicate. shares compounds with MITF inh. AlphaScreen MITF homodimerization, biotin/His-MITF beads. inhibition, % at 2.6 µM. 4,700 compounds, 16% hits;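 active means inhibition above a cutoff derived from the DMSO control wells, cut at about 28% in these data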;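 further: inhibitors lower the bead chemiluminescence by keeping MITF from dimerizing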
AS interf DR = AlphaScreen optical interference compounds, dose response, counter-screen, biochemical, HTS; shares compounds with MITF inh; AlphaScreen optical interference counterscreen, cell-free; IC50, µM; 480 compounds, 6% hits; call rule not given here
AS interf ctr = AlphaScreen optical interference compounds, counter-screen for MITF inhibitor project, biochemical, triplicate; shares compounds with MITF inh; LysRS AlphaScreen counterscreen, signal interference; inhibition, % at 2.6 µM; 4,700 compounds, 7.6% hits;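 active means inhibition above a cutoff derived from the DMSO control wells, cut at about 30% in these data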
Numbers stand for hits; - = inactive; . = not tested or not shown.

SMILES	MITF inh	GPR151 ag	TEAD-YAP inh	FBW7 activator	MITF inh conf	AS interf ctr	others
O=C(CNCc1ccc2c(c1)OCO2)Nc1ccccc1F	64	-	-	-	-	-
CCNS(=O)(=O)c1ccc(Cl)c(Cl)c1	56.4	-	-	-	-	-
Cc1ccc2ccc(C(Nc3ccccn3)c3ccc(N(C)C)cc3)c(O)c2n1 (stereo not drawn)	-	-	-	-	.	.
Fc1cccc(-c2nc3cccnc3nc2-c2cccc(F)c2)c1	-	-	-	-	.	.
O=C(CSc1nc(NCc2ccco2)c2ccccc2n1)N1CCN(c2ccccc2)CC1	52	-	-	-	-	-
Cc1cccc(NC2(C(F)(F)F)N=C3SCCN3C2=O)n1 (stereo not drawn)	80	-	-	-	-	-
CCCN(c1ccc(OCC)cc1)S(=O)(=O)c1ccc2c(c1)NC(=O)C(C)C(=O)N2 (stereo not drawn)	-	-	-	-	.	.
O=[N+]([O-])c1ccccc1CN1CCN(Cc2ccccn2)CC1	69	-	-	-	-	-
Cc1ccc(NC(=O)COC(=O)c2cc[n+]([O-])cc2)cc1C	77	-	-	-	-	-
O=C(CC1CCCC1)N1CCN(c2ccc(-c3ccccn3)nn2)CC1	111	-	-	-	111	101
c1ccc(-c2ccc(-c3ccccn3)nn2)nc1	86.0	-	43.8	-	98.7	100.6
Cc1sc2ncn(CC(=O)N3CCCCCC3)c(=O)c2c1S(=O)(=O)N1CCOCC1	-	-	-	-	.	.
Cc1ccccc1-c1nc2cnccn2c1NCc1ccco1	-	-	-	-	.	.
O=C(CN1CCC(c2cccnc2)CC1)Nc1nccs1	-	-	-	-	.	.
COc1ccc(-c2cnc3ccc(NCc4ccc(F)cc4)nn23)cc1OC	-	-	-	-	.	.
O=C1N[C@H](Cc2ccccc2)C(=O)N2CCN(C(=O)NCc3ccccc3)C[C@H]12	68.6	-	-	-	63.7	-	AS interf DR=-
Cc1ccc(CN2CCN(Cc3ccccn3)CC2)cc1	68	-	-	-	-	-
c1ccc(OCc2nc3ccccc3n2CC2CCN(Cc3ccccn3)CC2)cc1	90	-	-	-	-	-
CCN1CCN(CCCn2c(=S)[nH]c3cc4c(cc3c2=O)OCO4)CC1	-	-	-	-	.	.
C=CCc1cc(Cl)ccc1OCCOCCNCCOC	56.5	-	-	-	41.8	-	AS interf DR=-
COc1ccc2[nH]cc(CCNC(=O)NC(C)(C)C)c2c1	-	-	-	-	.	.
COCCCNC(=O)/C(C#N)=C/c1c[nH]c2ccccc12	-	-	-	-	.	.
O=C1c2cccnc2C(=O)N1c1ccc(Br)cc1	58.1	-	-	-	-	-
CCOC(=O)c1cnc2ccccc2c1Nc1cccc(OC)c1	73	-	-	-	-	-
Cc1cc(OCCN2CCNCC2)cc(C)c1Cl	62	-	-	-	-	-
SMILES	MITF inh	GPR151 ag	TEAD-YAP inh	FBW7 activator	MITF inh conf	AS interf ctr	others
Cc1ccc(C)c(OCc2cc(C(=O)N3CCC(N4CCCC4)CC3)no2)c1	-	-	-	-	.	.
COC(=O)CSc1nnc(-c2cnccn2)n1C	64.9	-	-	-	36.0	-	AS interf DR=-
CS(=O)(=O)c1ccccc1C(=O)Nc1nc(-c2ccccn2)cs1	57	-	-	-	38	100
CC(NCC1(N2CCOCC2)CCCCC1)C(=O)N1CCc2ccccc21 (stereo not drawn)	53	-	-	-	-	-
C[C@H](O)[C@H]1NC(=O)[C@H]2CN(C(=O)NCc3ccccc3)CCN2C1=O	75.0	-	-	-	70.8	-	AS interf DR=-
COc1ccc(S(=O)(=O)N(CCCO)Cc2cc3ccc(C)cc3[nH]c2=O)cc1	-	-	-	-	.	.
CN(C)c1nc(-c2ccccn2)nnc1-c1ccccc1	102	-	-	-	107	100
CC(C)(C)c1ccc(S(=O)(=O)N2CCc3nc4ccccc4c(C(=O)O)c3C2)cc1	51	-	-	-	-	-
O=C(c1ccc(F)cc1)N1CCN(Cc2ccccc2Br)CC1	-	-	-	-	.	.
COc1ccc(O)c(C=Nc2ccc(Cl)cc2)c1	51.1	-	-	-	-	-
CCC(=O)Nc1ccc(C2=NNC(=Nc3ccc(C)cc3)SC2)cc1	-	-	-	-	.	.
CCN(CC)C(=O)CN(c1cc(C)cc(C)c1)S(=O)(=O)c1ccccc1	-	-	-	-	.	.
c1ccc2cc(-c3cnc4ccc(NCCCN5CCOCC5)nn34)ccc2c1	-	-	-	-	.	.
O=C(N/N=C/c1ccc(O)cc1)c1cccs1	-	-	-	-	.	.
C/C=C/c1ccc(OCCN2CC(C)OC(C)C2)c(OC)c1 (stereo not drawn)	64	-	-	-	-	-
COc1ccc(CN2CCN(C3CCC(c4ccccc4)CC3)CC2)c(OC)c1 (stereo not drawn)	58	-	-	-	-	-
O=C(Cc1cccc2ccccc12)Nc1nnc(-c2ccncc2)o1	70.7	-	-	-	52.1	98.4
CCc1ccc(CN2CCN(Cc3cccc(Oc4ccccc4)c3)CC2)cc1	66.7	-	-	-	-	-
COC(=O)COc1ccc(S(=O)(=O)NCc2ccc(OC)cc2)cc1C	-	-	-	-	.	.
Cc1cc(C)cc(Cn2c(NCCCN3CCOCC3)cc(=O)n(C)c2=O)c1	70	-	-	-	-	-
O=[N+]([O-])c1ccccc1N1CCN(S(=O)(=O)c2ccc3ccccc3c2)CC1	-	-	-	-	.	.
Oc1ccc(CNc2ccc(F)cc2)c2cccnc12	66	-	-	-	104	100
O=C(O)c1cc(S(=O)(=O)Nc2ccc3cn[nH]c3c2)ccc1O	76	-	-	-	52	-	AS interf DR=-
CCOC(=O)c1c(NC(C)=O)sc(Br)c1-c1ccccc1	-	-	-	-	.	.
C/C(=N\NC(=O)Cc1cc(=O)[nH][nH]1)c1ccco1	59.5	-	-	-	55.5	-	AS interf DR=-
SMILES	MITF inh	GPR151 ag	TEAD-YAP inh	FBW7 activator	MITF inh conf	AS interf ctr	others
N#Cc1cc([N+](=O)[O-])ccc1NC(=O)COC(=O)CSc1ccc2ccccc2c1	-	-	-	-	.	.
CC(C)n1cnc2c(Nc3ccccc3)nc(Nc3ccc(N4CCOCC4)cc3)nc21	-	-	-	-	.	.
N#Cc1cc2c(=O)n3ccccc3nc2n(-c2ccc([N+](=O)[O-])cc2)c1=O	-	-	-	-	.	.
Cc1ccc(Cl)cc1N1C(=O)C2C(C1=O)C1(c3ccccc3)C(=O)C2(c2ccccc2)C(c2ccccc2)=C1c1ccccc1 (stereo not drawn)	-	-	-	-	.	.
COc1ccc(C(=O)NCCOc2ccccc2OC)cc1OC	-	-	-	-	.	.
Cc1ccnc(NC(=O)COc2ccc(Cl)c(C)c2)c1	-	-	-	-	.	.
COc1cc(NC(=O)c2ccc3nc(Nc4ccc(-n5ccnc5)cc4)sc3c2)cc(OC)c1OC	57	-	-	-	-	-
COCCNC(=O)CNC(=O)c1nn(-c2ccc(OC)c(Cl)c2)c(=O)c2ccccc12	-	-	-	-	.	.
O=C(Cc1ccccc1)n1nc(-c2cccnc2)nc1NCc1cccs1	57	-	-	-	-	-

Screening results deposited in PubChem by The Scripps Research Institute Molecular Screening Center.
